Experimental data from PubChem BioAssay AID777 (Sanford-Burnham Center for Chemical Genomics, 2007).
The campaign covered roughly 96,000 compounds. About 19,000 (20%) were called active.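 The calls were made as follows: active = blocking of liver enzyme CYP2C9 beyond about 50% at 5 µM (limit read from the data); inactive = the rest.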 Not all results are given here.

biological target: Cytochrome P450 2C9 (Homo sapiens) (UniProt P11712); experiment: blockers of cytochrome P450 2C9 activity – biochemical, luminescence, ADME assay, primary screen (AID 777); settings: CYP2C9 Supersomes, luciferin-H conversion, at 5 µM, stronger effect = higher value
Sequence (P11712 whole entry, looked up): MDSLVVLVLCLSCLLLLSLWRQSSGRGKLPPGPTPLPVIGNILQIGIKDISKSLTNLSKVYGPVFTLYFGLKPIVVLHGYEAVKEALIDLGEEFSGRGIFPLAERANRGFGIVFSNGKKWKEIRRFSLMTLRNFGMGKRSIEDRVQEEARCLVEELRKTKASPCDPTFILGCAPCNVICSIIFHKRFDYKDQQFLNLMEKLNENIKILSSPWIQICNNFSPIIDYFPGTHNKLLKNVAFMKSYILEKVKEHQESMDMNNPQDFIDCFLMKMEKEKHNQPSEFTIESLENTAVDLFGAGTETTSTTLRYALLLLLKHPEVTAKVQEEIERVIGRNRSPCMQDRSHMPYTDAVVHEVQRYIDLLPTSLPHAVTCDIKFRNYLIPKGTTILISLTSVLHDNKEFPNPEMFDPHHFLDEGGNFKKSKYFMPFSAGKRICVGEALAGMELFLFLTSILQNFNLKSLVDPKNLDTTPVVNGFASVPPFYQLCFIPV

Compound	inhibition
Cn1nnnc1SCc1cc(=O)[nH]c2ccccc12	14.5% (inactive)
CCN1C(=O)/C(=C2/Sc3ccccc3N2CCCS(=O)(=O)O)SC1=S	7% (inactive)
O=C(CN1C(=O)COc2ccccc21)NCCN1CCc2ccccc2C1	25% (inactive)
O=C(c1ccco1)N(Cc1nc2ccccc2c(=O)[nH]1)C1CCCC1	-20.5% (inactive)
COc1cc(-c2nn3c(-c4cccc(C)c4)nnc3s2)cc(OC)c1OC	74.1% (active)
COC(=O)C(NC(=O)c1ccc(OC)cc1)(Nc1ncc(S(=O)(=O)c2ccc([N+](=O)[O-])cc2)s1)C(F)(F)F (centres undefined)	66.3% (active)
Cn1c2c(c(=O)n(C)c1=O)C(c1cccc([N+](=O)[O-])c1)Nc1ccccc1O2 (centres undefined)	50.4% (active)
CCSc1nc(C)nc2c1oc1ccccc12	18.9% (inactive)
CN(CCO)Cc1csc2ccc(Br)cc12	-22.8% (inactive)
Cc1nnc(SCc2cc(=O)[nH]c(N3CCN(Cc4ccccc4)CC3)n2)s1	56.4% (active)
Cc1cccc(NC(=O)N(Cc2cc3cc(C)cc(C)c3[nH]c2=O)CC2COCCO2)c1 (centres undefined)	85.5% (active)
CCCC(=O)Nc1ccc(Cl)c(NC(=O)c2ccc(Br)o2)c1	16.1% (inactive)
CCOC(=O)CCCNC(=O)CN1C(=O)NC(CCc2ccccc2)C1=O (centres undefined)	-3.9% (inactive)
COc1ccccc1CNS(=O)(=O)c1ccc(C)cc1	-159% (inactive)
Cc1ccc(N(CC(=O)Nc2cccc(N(C)S(C)(=O)=O)c2)S(C)(=O)=O)cc1	5.5% (inactive)
O=C(Nc1ccc2ccccc2c1)Nc1ccc2snnc2c1	19.3% (inactive)
Cc1ccccc1NC(=S)Nc1cccc([N+](=O)[O-])c1	22.3% (inactive)
CCN1CCN(c2ccc([N+](=O)[O-])cc2C(=O)c2ccc(Cl)cc2)CC1	-60.5% (inactive)
Cc1c(NC(=O)c2cc(-c3ccc(Cl)s3)nc3ccccc23)c(=O)n(-c2ccccc2)n1C	29.3% (inactive)
OCCNCCCCOc1ccccc1F	-0.4% (inactive)
Cc1cnc(NC(=O)CSc2nnc(-c3ccc(Cl)cc3Cl)n2N)s1	46.7% (inactive)
Cc1ccc(C)c(N2CCN(C(=O)CCCCn3c(=O)[nH]c4ccccc4c3=O)CC2)c1	61.9% (active)
CCCSC1=C(C#N)C(c2ccccc2C)C(C(=O)OC)C(=O)N1 (centres undefined)	33.7% (inactive)
CCOC(=O)Cn1c(CN(Cc2ccccc2)Cc2ccccc2)nc2c1c(=O)[nH]c(=O)n2C	48.8% (inactive)
Cc1nc2ccc(C(=O)N3CCSCC3)cc2s1	0.6% (inactive)

Compound	inhibition
CCOc1ccccc1-n1c(SCC(=O)N2CCCC2)nnc1-c1ccoc1C	8.8% (inactive)
Cc1ccc(C(=O)CSc2nnc(Cn3nnc4ccccc43)n2C)cc1	20.6% (inactive)
Cc1c(Nc2cc(N3CCCC(C)C3)c3nonc3c2[N+](=O)[O-])c(=O)n(-c2ccccc2)n1C (centres undefined)	41.4% (inactive)
COc1ccc(-c2cc3nc(C)c(CCC(=O)NC(C)CCc4ccco4)c(C)n3n2)c(OC)c1 (centres undefined)	37.5% (inactive)
CC(=O)Nc1ccc(S(=O)(=O)Nc2nc3n(n2)C(c2ccccc2)CC(=O)N3)cc1 (centres undefined)	-3.6% (inactive)
COc1ccccc1-c1c(C)nn2c(C)c(C(C)=O)cnc12	3.7% (inactive)
O=c1c2ccccc2nc(N/N=C/c2ccccc2)n1O	-1.4% (inactive)
OC(COc1ccc2c(c1)CCC2)CN1CCN(c2cccc(Cl)c2)CC1 (centres undefined)	-14.4% (inactive)
O=P(c1ccc2c(c1)OCCO2)(N1CCOCC1)N1CCOCC1	24.8% (inactive)
CCOCCOCCC(C(=O)O)P(=O)(c1ccccc1)c1ccccc1 (centres undefined)	-7.7% (inactive)
CC1=Nn2c(nnc2-c2ccccc2)SC1	-4.9% (inactive)
CS(=O)(=O)c1ccc2nc(NC(=O)CN3CCCCCC3)sc2c1	25.1% (inactive)
COc1ccc(Oc2c(Cl)cnn(-c3ccccc3)c2=O)cc1	18.9% (inactive)
CC(N=Cc1nc(-c2ccccc2)oc1O)c1ccccc1 (centres undefined)	66.7% (active)
O=C(NCc1ccccn1)c1c(O)c2c([nH]c1=O)CCCC2	15% (inactive)
CCCCOC(=O)NCN1C(=O)C2C3C=CC(C3)C2C1=O (centres undefined)	-5.7% (inactive)
Cc1cc(Cl)c(S(=O)(=O)NCc2cccnc2)cc1OCC(N)=O	-9.2% (inactive)
CSc1ccc(CCNC(=O)C2CCN(c3nnc(-n4cccc4)s3)CC2)cc1	37% (inactive)
CCOC(=O)CSc1nnc(CNC(=O)c2cccs2)n1-c1cc(OC)ccc1OC	31.7% (inactive)
COc1ccc(-n2c(SCC(=O)Nc3sc4c(c3C#N)CCCC4)nnc2-c2ccc(O)cc2)cc1	33.9% (inactive)
O=C(O)c1ccc(COCC(F)(F)F)cc1	-1.6% (inactive)
COCCNS(=O)(=O)c1cc(Br)ccc1OC	-13.7% (inactive)
COc1ccc(CCn2c(=N)c(C(=O)NCc3ccco3)cc3c(=O)n4cccc(C)c4nc32)cc1	14.3% (inactive)
CC(C)C(=O)NC(=S)Nc1ccccc1F	20.1% (inactive)
CCOc1cc(CNCCN(C)C)c(Cl)cc1OCC(=O)NCCc1ccccc1	22.3% (inactive)

Compound	inhibition
CCC(=NC1CC(C)(C)NC(C)(C)C1)C1=C(O)CC(C)(C)CC1=O	13.4% (inactive)
Cc1nc2nc(CSc3nc4ccccc4s3)cc(=O)n2[nH]1	60.1% (active)
O=C(Cn1cnc2c(cnn2-c2ccccc2)c1=O)NCc1ccccc1	-7.3% (inactive)
Fc1cnc(N2CCOCC2)nc1NCc1ccccc1	-1.5% (inactive)
O=C(c1ccc2c(c1)N(Cc1ccc(F)cc1)C(=O)CS2)N1CCOCC1	1.7% (inactive)
COCCNC(=O)COc1ccc(C)c(C)c1	-28.7% (inactive)
c1ccc(-c2oc3ncnc(N4CCOCC4)c3c2-c2ccccc2)cc1	18.1% (inactive)
O=C(Nc1ccccc1C(F)(F)F)c1cc(-c2ccc(O)cc2)on1	-234% (inactive)
C[C@H](NC(=O)NCCc1ccccc1)C(=O)O	2.2% (inactive)
CC(=O)N1CC2(C)CN(C(C)=O)CC(C)(C1)C2=O	-0.1% (inactive)
CC1=CC(C)(C)N(C(=O)CSc2nnc(-c3ccccc3)o2)c2ccc(C)cc21	11.9% (inactive)
COc1ccc(NC(=O)COC(=O)Cn2c(C)nc3ccccc32)cc1OC	-9.8% (inactive)
Cc1c(NC(=O)CSc2cccc3cccnc23)c(=O)n(-c2ccccc2)n1C	-25.5% (inactive)
CCOc1cc(/C=N/O)cc(Br)c1OC	17.9% (inactive)
NC(=O)c1ccsc1NC(=O)c1ccco1	61.4% (active)
O=C(NC1CCCC1)c1ccc(Br)s1	33.9% (inactive)
Cc1nc(NC2=NC(C(=O)Nc3ccc(Cl)cc3)CC(=O)N2)nc2ccccc12 (centres undefined)	1.6% (inactive)
O=C(NCc1ccco1)C1CCCN(S(=O)(=O)c2cnc[nH]2)C1 (centres undefined)	27.3% (inactive)
CCSc1nnc(NC(=O)c2ccc(C)cc2)s1	38% (inactive)
CCS(=O)(=O)N1CCC(C(=O)N2CCN(c3ccccc3)CC2)CC1	9.9% (inactive)
COc1nc(Oc2ccc(=O)n(C)n2)nc(N(C)C)n1	-16.1% (inactive)
O=S(=O)(/C=C/c1ccccc1)NCCc1ccccn1	-35.1% (inactive)
COc1ccc(Nc2ncc(C(=O)N3CCN(c4ccccc4OC)CC3)c3ccccc23)cc1	65.9% (active)
COc1cccc(N(CC(=O)NCCSc2ccccn2)S(C)(=O)=O)c1	38.4% (inactive)
COc1ccc(C2C3=C(OC(C)=O)c4ccccc4C3=Nc3c2c(=O)n(C)c(=O)n3C)cc1 (centres undefined)	7.6% (inactive)

Compound	inhibition
Cn1c(=O)[nH]c(=O)c2c1nc(Br)n2CCCCSc1nc2ccccc2o1	67.6% (active)
COc1ccc(OCC(=O)OCC(=O)Nc2ccc(S(=O)(=O)N3CCCCC3)cc2)cc1	63.1% (active)
CCCCSc1[nH]c(=O)c(C(=O)OCC)cc1C#N	19.4% (inactive)
O=C(CN1CCN(c2ccc(F)cc2)CC1)Nc1cccc(C(F)(F)F)c1	82.8% (active)
CN(Cc1ccccc1)c1nc2c(c(=O)[nH]c(=O)n2C)n1CCSc1nc2ccccc2[nH]1	67.2% (active)
COc1ccc(CN(C(=O)c2cccs2)c2nccs2)cc1OC	99% (active)
CC(=O)N(CN1C(=O)C2CC=CCC2C1=O)c1cccc(Cl)c1 (centres undefined)	12.2% (inactive)
Cc1nnc(SCc2nc3ccccc3nc2C)s1	-5.7% (inactive)
COc1ccc(N2CCN(CCNC(=O)CCN3C(=O)COc4ccccc43)CC2)cc1	-2.8% (inactive)
CCn1ncc(Br)c1C(=O)Nc1cc(C)ccc1F	-6.9% (inactive)
CC1Cc2cc(/C(O)=C3\C(=O)C(=O)N(CCN4CCOCC4)C3c3ccccc3F)ccc2O1 (centres undefined)	0.8% (inactive)
Cn1c(=NC(=O)CSCC(=O)N2CCCCC2)sc2ccccc21	-39.3% (inactive)
O=c1c(-c2ccccc2)coc2c(CN3CCOCC3)c(O)ccc12	7.7% (inactive)
COc1ccc(NC(=O)c2c(C)oc3c2CCCC3)cc1	15.4% (inactive)
O=C(c1cccnc1NCc1ccccc1)N1CCOCC1	4% (inactive)
COc1ccc(C(c2nnnn2C2CCCCC2)N2CCN(c3ccccc3F)CC2)cc1 (centres undefined)	73.7% (active)
O=C(CCN1C(=O)c2ccccc2C1=O)Nc1ccncc1	65.7% (active)
COc1ccccc1C1C2=C(COC2=O)Nc2cc3c(cc21)OCO3 (centres undefined)	28.2% (inactive)
COc1cc(OC)cc(C(=O)NC2CCN(C(=O)N3c4ccccc4Sc4ccccc43)CC2)c1	41.4% (inactive)
CCCNC(=O)C1CC(=O)N(c2ccc(OCC(=O)Nc3cccc(C)c3C)cc2)C1 (centres undefined)	22.1% (inactive)
CCN1C(=O)/C(=C\N2CCOCC2)SC1=S	8.1% (inactive)
C/C(=C\c1ccco1)C1Nc2cccc3cccc(c23)N1	55.5% (active)
CCNS(=O)(=O)c1ccc(NC(=O)Nc2cccc(C(F)(F)F)c2)cc1	34.1% (inactive)
CCc1c(C)sc(NC(=O)OC)c1C(=O)N1CCOCC1	-10.7% (inactive)
